In ChEMBL document CHEMBL4513216, “Probing the Open Global Health Chemical Diversity Library for Multistage-Active Starting Points for Next-Generation Antimalarials” (ACS Infect Dis, 2020) one finds INHIBITION data, which are given here for 71 compounds.

Hit rate of the full screen: of about 68,000 compounds, about 2,700 (4%) showed an effect of 50% or more. Shown is part of a subset that was picked to be rich in strong results.

This experiment has as its system Plasmodium berghei. In words: Screen against P. berghei liver stage (PbLuc), transformed with Luciferase, at 2uM. The class given is functional, HepG2. The conditions noted are these: tested at 2 uM.
On to `CCn1cncc1CN(Cc1ccc(OC)cc1OC)CC1CCCO1` (stereo unspecified), for which the INHIBITION amounted to 33.64%.
Under `Cc1noc2ncc(C(=O)N3CCCC3c3ccncc3)cc12` (stereo unspecified) stands -52.51%; under `COc1ccc(C(=O)NS(=O)(=O)c2cccc(C#N)c2)cc1`, 66.2%; under `N#Cc1ccccc1N1CC2(CCCCN2CC2CC2)CC1=O` (stereo unspecified), -47.71%.
For `CCNC(c1ccc(F)cc1)c1cccnc1` (stereo unspecified), the INHIBITION turned out to be -49.8%.
For `O=C(CCn1c(C(F)(F)F)cc2cccnc21)N1CCOCC1` the value was 48.65%.
For `Cc1cc(C)cc(C(=O)Nc2cccc(CN3CCCC3C(N)=O)c2)c1` (stereo unspecified), the INHIBITION is 57.01%.
Turning to `Cc1ccc(C)c(CC(=O)NC2CCC(N3C(=O)CCC3=O)CC2)c1` (stereo unspecified), the INHIBITION is recorded as -37.65%.
As to `CCNC(=O)C1CCN(Cc2ccc(C(=O)Nc3cnns3)cc2)C1` (stereo unspecified), the INHIBITION came out at 29.78%.
Under `CC1N(CC2CC2)C(=O)COC12CCN(C(=O)c1cccs1)CC2` (stereo unspecified) stands 32.04%; under `Cc1cccc(CCC(=O)N2CCOCC2c2c(C)n[nH]c2C)c1` (stereo unspecified), 74.35%.
For `O=C(CN1CC(c2ccccc2)CC1=O)N1CCC(c2ncc[nH]2)CC1` (stereo unspecified) the value was -63.6%; for `O=C(CNC(=O)Nc1c(F)cccc1Oc1ccccc1)NC1CC1`, -40.7%; for `Cn1cc(C(=O)NCc2cn3c(n2)CN(Cc2ccncc2)CC3)cn1`, 12.38%.
For `Cn1nccc1CN1CCOC(c2cccc(Nc3ccccn3)n2)C1` (stereo unspecified) the value was -88.78%.
As for `Cc1nn(C)c(C)c1C(C(=O)O)N1CCc2ccccc2C1` (stereo unspecified), the INHIBITION is given as 11.33%.
As to `CCOC(=O)[C@]12CCCN(Cc3cccs3)C[C@H]1CN(C(C)C)C2`, the INHIBITION was determined as -10.41%.
Under `Cc1nn(C)cc1S(=O)(=O)N[C@@H]1CCC[C@@H](n2ccnc2)[C@@H]1O` stands 45.48%; under `CN1CCN(S(=O)(=O)c2cncc(F)c2)c2ccccc2C1`, 52.73%; under `O=C(N[C@H]1CN(Cc2ccsc2)[C@@H]2CCCO[C@H]12)C1CC1`, -1.33%.
Regarding `COc1ccc(C(C)NC(=O)NCCCn2cncn2)cc1F` (stereo unspecified), the INHIBITION is on record as -40.52%.
For `CNc1nc(C)c(C(=O)N2CCC(C(O)Cc3ccccc3)CC2)s1` (stereo unspecified), the INHIBITION is on record as 40.88%.
In the case of `CC(C)CC(NC(=O)Nc1ccc(F)c(Cl)c1)C(=O)O` (stereo unspecified), the INHIBITION was determined as 56.54%.
Regarding `CNC(=O)[C@H]1C[C@@H]2CCN(CCc3ccccc3)C[C@@H]2O1`, the INHIBITION is listed as 21.77%.
Under `Cc1noc(C)c1CN1C[C@@H](OCc2ccccn2)[C@H]2OCCC[C@H]21` stands -44.88%; under `COc1ccccc1OCCN1CCCC(c2cc(C(N)=O)[nH]n2)C1` (stereo unspecified), 31.51%.
As for `CC(Cc1ccccc1F)C(=O)Nc1ccc(OCCC(N)=O)cc1` (stereo unspecified), the INHIBITION is -11.88%.
Regarding `CC(C)C(=O)N1CC[C@H]2N(C)CC[C@@]2(C(=O)Nc2ccccc2)CC1`, the INHIBITION is 17.69%.
Turning to `CCOC1CCC2(CCN(C(=O)c3csnn3)CC2)c2ccccc21` (stereo unspecified), the INHIBITION was 30.15%.
For `CC(=O)Nn1ccc2c(nnc3c(-c4ccc(F)cc4)cnn32)c1=O` the value was -27.89%.
For `CC(CCNC(=O)NCCc1ccncc1)c1ccccc1` (stereo unspecified) the value was 54.29%.
With `CN(C)C(=O)C1CCC2(CCNCC2)C1` (stereo unspecified), the INHIBITION is 26.55%.
Regarding `Cn1cncc1CN1CCC2(CC1)COCCN(S(C)(=O)=O)C2`, the INHIBITION is given as -38.72%.
Take `CN(CCCNC(=O)N1CCCC1c1ccsc1)c1ccccn1` (stereo unspecified): the INHIBITION was found to be 63.95%.
Regarding `CN1CCCC1CCn1ccnc1-c1ccc2ccccc2n1` (stereo unspecified), the INHIBITION was 5.55%.
For `O=C(NCCCn1cccn1)C1CCC(=O)N(Cc2ccccc2F)C1` (stereo unspecified) the value was 12%; for `Cc1cc(C)n(Cc2cc(C(=O)N3CCCC3c3ccccn3)n[nH]2)n1` (stereo unspecified), -15.08%.
Regarding `COCCNC(=O)C(C)n1nc(-c2ccco2)cc(N)c1=O` (stereo unspecified), the INHIBITION is given as 54.2%.
With `Cc1ccc(C(=O)N2CCOCC2)cc1NCc1ccsc1`, the INHIBITION is recorded as 21.24%.
Take `O=C(NCCc1ccncc1)c1ccc(S(=O)(=O)NC2CCC2)cc1`: the INHIBITION is reported as 28.85%.
For `CC(C)c1nccn1CCC(=O)N1CCCC1c1cccn1C` (stereo unspecified) the value was 22%.
As for `Fc1ccccc1-c1cccc(C2CCCN(C3CCOCC3)C2)n1` (stereo unspecified), the INHIBITION came out at 25.4%.
For `CCCN1C[C@@H]2CC[C@H]1CN(Cc1cccc(-n3cccn3)c1)C2` the value was -15.64%.
On to `Cn1cc(CN2CCc3ncnc(N4CCOCC4)c3CC2)cn1`, for which the INHIBITION is reported as -15.83%.
On to `O=C(C1COCCO1)N1CCN(Cc2ccc3c(c2)CCO3)CC1` (stereo unspecified), for which the INHIBITION came to 83.96%.
Under `CC(=O)N(C)Cc1cccc(NC(=O)c2cnn(C)c2C)c1` stands -7.28%.
In the case of `CC(N)C(=O)N1CCC(Oc2cccc(C(F)(F)F)c2)CC1` (stereo unspecified), the INHIBITION is on record as 48.21%.
Under `COc1ccc(S(=O)(=O)NCCn2cnc(C)cc2=O)cc1C` stands 11.94%; under `CNC(=O)CCOC(=O)c1cccc(-n2cccn2)c1`, 55.25%; under `Cc1cc(CN(C)C2CCCN(c3cccnn3)C2)on1` (stereo unspecified), 13.35%.
Take `CCc1cnc(CN(C(C)=O)C2CCN(CCc3ccncc3)C2)o1` (stereo unspecified): the INHIBITION is 17.31%.
`Cc1nn(C)c(N(C)C)c1CNCc1ccccc1Cn1cccn1`: the INHIBITION came out at -40.27%.
For `CC(O)CCn1ccc2[nH]c(=O)c(C#N)cc2c1=O` (stereo unspecified) the value was 44.41%; for `CNc1cc(C2CCCNC2)nc(C)n1` (stereo unspecified), -23.54%; for `CN(C)C[C@H]1C[C@@H]2CN(C(=O)c3ccco3)C[C@@H]2O1`, 10.49%.
Under `Cn1cc(N2CC3(COCCN(Cc4ccsc4)C3)OCC2=O)cn1` (stereo unspecified) stands -17.88%; under `Cc1ccnn1CC(=O)N(C)Cc1cnn(-c2ccccc2)c1`, 60.67%.
For `CNC(=O)C1CCN(Cc2cc3c(cc2O)CCC3)CC1` the value was -23.73%.
Regarding `CCNC(=O)CCC(=O)NC(C)Cc1ccccc1Br` (stereo unspecified), the INHIBITION amounted to -3.87%.
With `COc1ccc(OC)c(C2c3c(n[nH]c3C)N=C3COC(=O)C32)c1` (stereo unspecified), the INHIBITION was 26.14%.
With `COc1cccc(CC(=O)N2CCCC2c2nc(C)c(F)c(O)n2)c1` (stereo unspecified), the INHIBITION is listed as 52.82%.
Consider `Cc1cc(N2CCc3c(ncn3C3CC3)C2)nc(N)n1`, for which the INHIBITION is given as -25.22%.
Under `CC(C)c1nnc2sc(CC3CN(Cc4ccccc4)CCO3)nn12` (stereo unspecified) stands 23.33%.
Regarding `COc1ncccc1CNC(=O)c1c[nH]c(=O)c(Br)c1`, the INHIBITION is on record as 37.18%.
Under `Cc1cccc(-n2cc(C(=O)N3CCCC(n4cccn4)C3)nn2)c1` (stereo unspecified) stands 58.53%; under `CCCn1ncc(CN2C[C@@H]3CCCN3C[C@H]2Cc2ccccc2)c1C`, 37.6%; under `CNC(=O)[C@@H]1C[C@H]2CN(C(=O)c3ccco3)C[C@H]2N1C(C)C`, -11.99%.
For `COc1cc(N2CCC(c3nccn3Cc3ccccc3)CC2)ncn1`, the INHIBITION was -2.99%.
For `O=C(NC1CCC1)C1CCC2(CN(C(=O)c3ccno3)C2)O1` (stereo unspecified), the INHIBITION is listed as 57.85%.
For `CCn1c(CC2CCN(C(=O)c3cc(CC(C)C)on3)CC2)n[nH]c1=O` the value was 55.25%; for `COc1nc2c(cc1C(=O)NCCCc1nnc(N)s1)CCC2`, 38.32%.
